Activity calls are given as the source filed them. How the calls were made is not given here.

The values that follow come from PubChem BioAssay AID623923 (Vanderbilt Specialized Chemistry Center, 2012).

This assay is described as follows: PubChem AID 623923. As to conditions: Ricerca radioligand binding panel, % inhibition, at 10 µM, stronger effect = higher value.

In the case of `COc1ccc(C)c2sc(NC(=O)c3ccncc3)nc12`, the inhibition of radioligand binding, adenosine A1 is 91% (active). The inhibition (5-HT2B binding) was determined as 70%. Further, under “DAT transporter binding”, the inhibition turned out to be 13%. The inhibition (GABA-A muscimol site binding) stood at 47%. The inhibition (NET transporter binding) came out at 18%. Further, the inhibition (PAF receptor binding) was found to be 34%. Moreover, the inhibition (adenosine A2A binding) is 100%. Also, under “adenosine A3 binding”, the inhibition turned out to be 99%. Further, the inhibition (hERG binding) amounted to 13%. In addition, the inhibition (muscarinic M1 binding) was -3%. Also, the inhibition (muscarinic M2 binding) is -2%. Also, the inhibition (muscarinic M3 binding) was 3%. Besides, the inhibition (sigma 1 binding) amounted to 39%.
